An excerpt weighted towards active compounds, which were near 21% of everything screened.
SARS PLP yeast – inhibitors of SARS-CoV papain-like protease in yeast. Potency, µM (series often up to 32.9 µM), inactives show at the top dose activity, positive = growth rescue, usual class: activators. S. cerevisiae expressing SARS-CoV PLpro, growth rescue. 330,000 tested, 0.19% active. AID 485353; further: potency means the concentration at half of the fitted maximal effect; 0% is about no effect; nearly all actives have a fitted effect of over 55% in size
NS1 inh – influenza NS1 inhibition; Potency, µM (highest dose often 46.1 µM), inactives show at the top dose activity, positive = more growth; 270,000 tested, 0.4% active; AID 2326; further: potency means the concentration at half of the fitted maximal effect; actives are rising curves; nearly all actives have a fitted effect of over 50% in size
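A cell-based growth assay was used: compounds that relieve NS1-induced slow growth of budding yeast raise OD600. Assay medium was yeast nitrogen base with ammonium sulphate and -URA supplement, pH 6.0, with 2% galactose.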
Pf growth 96h – inhibits malaria parasite growth, 96 h; P. falciparum luciferase reporter growth, 96 h; Potency, µM (titrated, usually from 28.7 µM), for the others: at the top dose activity change, negative = inhibition, actives largely listed as inhibitors; 320,000 tested, 6.9% active; AID 504834; active means well fitted inhibition curve with a large enough effect; inconclusive means small, poorly fitted or top-dose-only effect, or another doubt; inactive means no such curve, though single readings can be large or run the other way; further: potency means the concentration at half of the fitted maximal effect; on the % scale 0 is the no-effect control and ±100 the full control effect
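Two-generation exposure (96 h) targets delayed-death phenotype. Reporter parasites carrying integrated firefly luciferase, in red cells at 2% hematocrit and 0.05% parasitemia final, kept at 37 C, 5% CO2; luminescence loss indicates inhibition.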
Shiga inhibitor – blocks Shiga toxin action in Vero cells; Vero cells, Shiga toxin protein synthesis inhibition reporter; inhibition, % at 38.7 µM; 290,000 tested, 9.2% active; AID 2315; in the data active means inhibition mostly above about 28%, no sharp cut-off; inactive means mostly below about 43%; further: 0% is about no effect
CHX counter – counter-screen for Shiga toxin inhibitors: cycloheximide protein synthesis inhibition | max response, % | AID 2314 | cell reporter, cycloheximide protein synthesis inhibition counterscreen | 300,000 tested, 12% active; in the data active means max response mostly above about 13%, no sharp cut-off; inactive means mostly below about 14%; further: read at 38.3 µM for the half of the compounds with a filed dose; 0% is about no effect
Pf growth 48h – inhibits P. falciparum growth in the first generation, 48 h | P. falciparum luciferase growth in erythrocytes, 48 h | Potency, µM (series often up to 28.7 µM), inactives show top-dose activity change, negative = inhibition, hits mostly inhibitors | 310,000 tested, 5.9% active | AID 504832; active means well fitted inhibition curve with a large enough effect; inconclusive means small, poorly fitted or top-dose-only effect, or another doubt; inactive means no such curve, though single readings can be large or run the other way; further: potency means the concentration at half of the fitted maximal effect; on the % scale 0 is the no-effect control and ±100 the full control effect
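Luminescence readout; reporter = integrated firefly luciferase in P. falciparum. RBC culture at 2% hematocrit, 0.1% parasitemia final, 37 C/5% CO2; decreased signal taken as growth inhibition.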
* hit, by the source's call; u = inconclusive; x = not tested or not shown; ! = repeats disagree; [ ] = dose if it differs, or a comment. Unless noted, the call rests on the fitted dose curve.

SMILES	SARS PLP yeast	NS1 inh	Pf growth 96h	Shiga inhibitor	CHX counter	Pf growth 48h
CC1CCCN(CCCNC(=O)c2ccc(NC(=O)C3=CSCCO3)cc2)C1 (stereo not drawn)	u	-6%	u	10	-3	11%
CCOc1cccc2sc(NC(=O)CCS(=O)(=O)c3ccccc3)nc12	-4%	-7%	u	5	13	u
O=C1c2ccccc2C(=O)C2OC12 (stereo not drawn)	-5%	-81%	11%	24	-1	3%
O=C(CSc1nc(-c2ccccc2)cs1)Nc1ccccc1[N+](=O)[O-]	-12%	-4%	-22%	17	-1	10%
C/C=C(\C)C(=O)N[C@@H](c1ccccc1)[C@@H](O)C(=O)O[C@H]1C[C@@]2(O)[C@@H](OC(=O)c3ccccc3)C3[C@](C)(C(=O)[C@H](OC(C)=O)C(=C1C)C2(C)C)[C@H](O)C[C@H]1OC[C@@]31OC(C)=O (stereo partly drawn)	-7%	3%	u	-4	3	u
CCOC(=O)c1cccc(NC(=O)/C=C/c2ccc3c(c2)OCO3)c1	-31%	-5%	u	45*	31*	196%
O=C(CSc1nc(C2CCCCC2)nc2ccccc12)NCc1ccc2c(c1)OCO2	3%	4%	37%	15	-1	-4%
O=c1c2c(-c3cccs3)csc2ncn1-c1ccccc1	8%	6%[9.22 µM]	12µM*	7	2	-15%
CCOC(=O)c1oc2ccc(S(=O)(=O)N3CCOCC3)cc2c1C	1%	-17%	1.9µM*	-25	8	-3%
O=C(NC(=S)NNC(=O)c1cnccn1)c1ccc(F)cc1	u	x	21%	13	11	15µM*
c1ccc(Cn2c(CN3CCCC3)nc3ccccc32)cc1	4%	18%	9.3µM*	-15	-5	u
O=S(=O)(c1cc(Cl)ccc1Cl)N1CCN(c2ccccn2)CC1	1%	1%	-17%	-1	-4	-1%
COc1cccc(-n2cc(CNCc3c(C(=O)N(C)C)nc4ccc(Cl)cn34)cn2)c1	1%	-1%	u	11	2	8.3µM*
CC1Cc2nc(SCC(=O)Nc3ccc4c(c3)OCO4)n(-c3ccc(F)cc3)c(=O)c2S1 (stereo not drawn)	-1%	-90%	3.7µM*	-6	-4	1.7µM*
c1ccc2c(-n3cccn3)cccc2c1	2%	-9%	-18%	83*	36*	49%
Cc1ccc(S(=O)(=O)n2cnc(C)c2)cc1	1%	12%	u	-4	-2	4%
O=C(Nc1ccc(F)cc1F)c1cc2nc3c(c(C(F)(F)F)n2n1)CCCC3	19%	6%	10µM*	24	26*	129%
Cc1cc(C)n2nc(C(=O)Nc3nnc(C4CC4)s3)nc2n1	-3%	1%	17%	-18	-2	27%
CN1CCN(c2ccc(NC(=S)NC(=O)c3cccc4c(Br)cccc34)cc2)CC1	8%	12%	-35%	-3	-1	u
CCOC(=O)c1cnc2c(C(=O)OC)cccc2c1NCc1cccnc1	0%	7%	26%	41	10	-10%
COc1cc(/C=C2\SC(=O)N(CCNC(=O)c3sc4cc(F)ccc4c3Cl)C2=O)cc(OC)c1OC	0%	5%	u	12	0	u
COc1cc(NC(=O)c2cc(-c3ccccc3Cl)on2)cc(OC)c1OC	-3%	5%	12µM*	-5	1	0%
COC(=O)c1ccccc1NC(=O)C1COc2ccccc2O1 (stereo not drawn)	-10%	-12%	-6%	122*	55*	-16%
Cc1ccc(NC2CCCN(C(=O)c3ccc(C)c(N4CCNC4=O)c3)C2)cc1C (stereo not drawn)	0%	9%	80%	20	9.9*	-27%
O=C(O)c1ccccc1C(=O)Nc1ccc(-n2ccc(C(F)(F)F)n2)cc1	-2%	-4%	-2%	2	-2	2%
SMILES	SARS PLP yeast	NS1 inh	Pf growth 96h	Shiga inhibitor	CHX counter	Pf growth 48h
Clc1cccc(Cl)c1/C=C/c1nc2ccccc2[nH]1	-48%	-66%	-99%	78*	31*	u
COc1ccccc1OCc1cc(C(=O)N2CCCC(OCc3cccnc3)C2)no1 (stereo not drawn)	x	-14%	12µM*	96*	58*	2%
COC(=O)c1ccc(CSc2nccn2C)cc1	-8%	5%	x	65*	52*	68%
O=C(Nc1ccccc1)c1cc2ccccc2o1	-67%	-22%	159%	45*	26	308%
Nc1cc(=O)[nH]c(SCC(=O)Nc2ccccc2Sc2ccccc2)n1	1%	x	u	-5	-2	u
COc1ccc(C(=O)COC(=O)c2ccn(C)n2)cc1	-3%	-4%	2%	104*	42*	71%
O=C(Nc1ccc(O)cc1)c1ccc(NC(=O)c2cccs2)cc1	4%	-7%	9%	87*	38*	38%
COc1ccc(NC(=O)C(C)N2CCN(C)CC2)cc1 (stereo not drawn)	-1%	4%	-19%	-4	-2	x
COc1ccc(-c2csc(-n3cccn3)n2)cc1	-3%	-10%	194%	66*	62*	87%
COc1cccc(CN2CC(C(=O)NCCOc3ccccc3)CCC2=O)c1 (stereo not drawn)	u	-4%	u	17	19*	-7%
CN(/N=C\c1ccccc1O)c1ccc2ccccc2n1	x	-12%	x	x	x	x
CCCn1c(C(CO)Nc2nc(-c3cccc(Br)c3)cs2)nc2ccccc21 (stereo not drawn)	1%	-91%	5.9µM*	-3	-5	u
COC(=O)C1=C(O)/C(=C\c2cc(C)n(-c3ccccc3F)c2C)N=C1C	2%	x	-40%	82*	34*	u
COc1cccc(OCC(=O)O/N=C(\N)c2ccc(OC)c(OC)c2)c1	4%	1%	6.6µM*	1	9	15%
Cc1ccc2c(c1)N(C(=O)CCC(=O)NC1CCC(C)CC1)CCO2 (stereo not drawn)	-10%	-15%	58%	7	5	0%
COC(=O)c1ccsc1NC(=O)c1ccc(Cl)s1	-1%	7%	-8%	-8	-4	-5%
CCSc1ccccc1C(=O)Nc1ccc(S(=O)(=O)NC(C)=O)cc1	0%	1%	5%	-6	-1	11%
CN[C@H]1[C@H](O)[C@@H](O[C@@H]2[C@H](O)[C@@H](O[C@H]3OC(CN)=CC[C@H]3N)[C@@H](N)C[C@H]2N)OC[C@@]1(C)O	x	x	-14%[12.8 µM]	x	x	-11%[12.8 µM]
CCC(CC)C(=O)Nc1nnc(S(=O)(=O)N2CCCc3ccccc32)s1	2%	8%	15µM*	-3	-1	-10%
CSc1nc2ccc(NC(=O)c3cccs3)cc2s1	-3%	x	x	x	x	x
Cc1oc(-c2ccccc2)nc1CS(=O)CC(=O)NC1CCCCCC1 (stereo not drawn)	1%	u	16%	3	6	26%
Cc1ccsc1CNC12CC3CC(CC(C3)C1)C2	-2%	2%	0.83µM*	-5	-2	-16%
Cc1ccc(N(CC(=O)NCC2CCCO2)C(=O)CCC(=O)Nc2ccccn2)cc1C (stereo not drawn)	14%	-3%	u	8	7	2%
CCC(=O)N1COC[C@@H]1Cc1ccccc1	7%	-13%	-1%	-3	-1	18%
